TSG101-PTAP inh – qHTS Assay for Iinhibitors of HIV-1 Budding by Blocking the Interaction of PTAP/TSG101; Fluorescence polarization, FITC-PTAP peptide / Tsg101 binding; Potency, µM (top dose mostly 115 µM), for inactives: at the top dose activity change, negative = inhibition, hits mostly inhibitors; 340,000 tested, under 10 active; AID 493005, 2010; active means well fitted inhibition curve with a large enough effect in the main read-out, with a control signal flat, not every such curve was filed as active; inconclusive means small, poorly fitted or top-dose-only effect, or effect the other way, or a change in a side signal; inactive means no such curve, though single readings can be large or run the other way; further: potency means the concentration at half of the fitted maximal effect; % of control where 0% means no effect
Target sequence (Q99816 whole entry, looked up): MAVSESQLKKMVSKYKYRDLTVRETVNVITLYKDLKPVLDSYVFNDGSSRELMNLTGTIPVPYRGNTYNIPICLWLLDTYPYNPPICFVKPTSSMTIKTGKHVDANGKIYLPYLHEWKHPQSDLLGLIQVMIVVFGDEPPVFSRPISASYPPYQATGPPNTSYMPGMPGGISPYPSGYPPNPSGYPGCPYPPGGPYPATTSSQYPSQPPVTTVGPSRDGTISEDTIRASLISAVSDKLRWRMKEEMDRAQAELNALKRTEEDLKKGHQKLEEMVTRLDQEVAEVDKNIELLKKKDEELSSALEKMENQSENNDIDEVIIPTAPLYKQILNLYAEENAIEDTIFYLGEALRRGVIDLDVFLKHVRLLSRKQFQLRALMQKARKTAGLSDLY
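Tsg101 binding domain (10 uM final) was mixed with compound and a FITC-labeled PTAP peptide (50 nM final) in HEPES pH 7.5 buffer with NaCl, Tween 20, EDTA and TCEP; fluorescence polarization was read after 20 min at r.t.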
Rango-impB inh – qHTS Assay for Inhibitors of Rango (Ran-regulated importin-beta cargo) - Importin beta complex formation | Rango CFP/YFP FRET sensor + importin beta, 45 min | Potency, µM (series often up to 92.2 µM), without a hit: top-dose inhibition of complex formation | 0.031% of 340,000 active;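 further: potency means the concentration at half of the fitted maximal effect; 0% = DMSO wells and 100% = buffer wells lacking importin beta; nearly all actives have a fitted effect of over 15% in size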
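FRET biosensor Rango (snurportin 1 IBB between N-terminal EYFP and C-terminal Cerulean), 50 nM in PBS/1 mM DTT/0.02% Tween-20/0.1% BSA, preincubated 5 min RT with compound; 0.125 microM importin beta added, 45 min RT, CFP/YFP FRET ratio read.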
D3 antag – qHTS of D3 Dopamine Receptor Antagonist: qHTS; AID 652054, 2013; D3R cells, DiscoveRx beta-arrestin luminescence, antagonist mode; stronger effect = lower value; 2.5% of 360,000 active; max response, negative = inhibition, %; in the data active means max response below about -50%; inconclusive means no clear call, values can overlap the other calls; further: on the % scale 0 is the no-effect control and ±100 the full control effect
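Cells expressing the human receptor were seeded at 1500 cells/well, incubated overnight at 37 degrees C in 5% CO2, then exposed to library compounds with dopamine controls for 90 minutes at 37 degrees C before luminescent detection.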
Rango dissoc inh – qHTS Assay for Inhibitors of RanGTP induced Rango (Ran-regulated importin-beta cargo) - Importin beta complex dissociation. Potency, µM (top dose mostly 46.1 µM), without a hit: at the highest dose activity change, negative = inhibition. 0.071% of 340,000 active. AID 540253, 2011. Biochemical FRET Rango-importin beta, RanGTP-induced dissociation; further: potency means the concentration at half of the fitted maximal effect; % of control where 0% means no effect; nearly all actives have a fitted effect of over 45% in size
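Rango/importin beta premix (0.1/0.25 uM final), PBS + 1 mM DTT + 0.02% Tween-20 + 0.1% BSA; cpd 5 min RT; FRET pre-read; + RanGTP-RCC1 (0.6 uM Ran, 2 mM GTP, 0.2 uM RCC1); 45 min RT; FRET post-read, ex 430, em 486/530 nm.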
D3 ag – qHTS of D3 Dopamine Receptor Agonist: qHTS; D(3) dopamine receptor (Homo sapiens), P35462; D3R DiscoveRx beta-arrestin cells, luminescence, 90 min; max activation, %; 0.58% of 410,000 active; in the data active means max activation above about 30%; further: 0% is about no effect
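Cells at 1500/well, incubated overnight, then treated with pinned compounds (dopamine as control) for 90 min at 37 degrees C. DiscoveRx reagent added for 30 - 60 minutes at room temperature; luminescence read.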
Mm-Cpn inhibitor – Inhibitors of TCP-1 ring complex (TRiC) of Methanococcus maripaludis (MmCpn): qHTS. Chaperonin Mm-Cpn (Methanococcus maripaludis). purified Mm-Cpn ATPase, ADP Transcreener TR-FRET. Potency, µM (series often up to 76.9 µM), for the others: at the top dose activity, negative = inhibition, usual class: inhibitors. 0.031% of 330,000 active; active means well fitted inhibition curve with a large enough effect; inconclusive means small, poorly fitted or top-dose-only effect; further: potency means the concentration at half of the fitted maximal effect; on the % scale 0 is the no-effect control and ±100 the full control effect; nearly all actives have a fitted effect of over 80% in size
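Eu-cryptate anti-ADP/ADP-d2 competition gives a ratio inversely related to ADP. Enzyme at 25 nM was pre-exposed to compound for 10 min, then given 10 uM ATP for 30 min, 37°C throughout.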
The depositor's hits bear a star; u = inconclusive; x = no result given; [ ] = another dose, or the depositor's remark. Rows were chosen to be rich in hits. Some 2.9% of all compounds tested hit in one or more screens of this group. Unless noted, the call rests on the fitted dose curve.

SMILES	TSG101-PTAP inh	Rango-impB inh	D3 antag	Rango dissoc inh	D3 ag	Mm-Cpn inhibitor
CC[C@@H](C(=O)O)[C@@H]1O[C@@H]([C@@H](C)[C@H](O)[C@H](C)C(=O)[C@H](CC)[C@H]2O[C@]3(C=C[C@@H](O)[C@]4(CC[C@@](C)([C@H]5CC[C@](O)(CC)[C@H](C)O5)O4)O3)[C@H](C)C[C@@H]2C)[C@@H](C)C[C@@H]1C	x	x	x	x	54*	x
Cc1ccc(NC(=O)C[n+]2cc(-c3ccccc3)n3c2CCC3)cc1	-1%	-1%	-111*	32%	-17	-1%
COC(=O)c1sccc1S(=O)(=O)N1CCN(c2ccc(C)cc2C)CC1	x	x	x	x	-2	x
CCOc1ccc(CCNC(=O)C2CCN(C(=O)N3CC(CC)Oc4ccccc43)CC2)cc1 (stereo unspecified)	x	x	x	x	4	x
Cc1ccc(NC(=O)Nc2nnc(SCC(=O)N3CCCCC3)s2)cc1	x	x	x	x	6	x
Cn1cnc([N+](=O)[O-])c1Sc1nc2ccccc2[nH]1	1%	-1%	-54*	-2%	-20	1%
O=C(OCCN1CCN(c2ncc(C(F)(F)F)cc2Cl)CC1)c1ccc(Cl)cc1	-5%	2%	-83*	0%	-11	3%
COc1ccc(OC)c(N(CCN2C(=O)c3ccccc3C2=O)C(=O)CCl)c1	x	x	13	x	1	x
CCc1ccc(-c2nn(CC(=O)NC3CCCC3)c3c2cnc2ccc(F)cc23)cc1	x	x	x	x	4	x
CC1=C(C#N)C(c2ccc3ncccc3c2)C(C#N)=C(C)N1	-10%	-3%	-61*	-8%	18	-1%
CCOC(=O)CCc1c(C)nc(SCCN2CCCC2)c(C#N)c1C	2%	u	-56*	-13%	-8	0%
COC(=O)c1ccc(NC(=O)c2nc(S(=O)(=O)Cc3cccc(C)c3)ncc2Cl)cc1	4%	-3%	-53*	-3%	-28	-5%
CCOc1ccc(NC(=O)CSc2nc3ccccc3c(=O)n2CCC(=O)NC2CCCCC2)cc1	x	x	x	x	1	x
Cc1cccc(C(=O)NCc2cn3cccc(C)c3n2)c1	x	x	x	x	-21	x
COc1ccc(S(=O)(=O)Oc2ccc3ccccc3c2)cc1	2%	-3%	-12	0%	-9	-1%
CN1CCN(c2nc(-c3ccccc3)ncc2S(=O)(=O)c2ccccc2)CC1	-8%	1%	-79*	3%	-38	-1%
O=C(CCN1CCOCC1)Nc1c(-c2ccccc2)c2cc(Br)ccc2[nH]c1=O	-9%	0%	18	0%	-2	4%
CCNC(=O)C1CCN(c2nc3ccccc3nc2C(F)(F)F)CC1	x	x	x	x	-4	x
CN(C(=O)c1cccc(NC(=O)Cc2cccc(NC(=O)C3CCN(C(=O)CCc4ccccc4)CC3)c2)c1)C1CC1	-1%	3%	10	0%	40*	x
Cc1oc(-c2ccccc2Cl)nc1CSc1nc2c(c(=O)[nH]1)CCC2	-5%	u	184	-7%	57*	2%
c1ccc(OCCN2CCOCC2)cc1	-4%	-2%	-6	-17%	-12	0%
Cc1cc(CC(=O)O)c(C)n1-c1ccc(Cl)cc1	x	x	x	x	-5	x
O=C(O)C1C2C=CC(C2)C1C(=O)NC1CCS(=O)(=O)C1 (stereo unspecified)	-8%	-2%	-102*	3%	6	0%
CCN(CC)S(=O)(=O)c1cc(-c2nnc(-c3ccc(Br)cc3)o2)ccc1Br	0%	3%	-65*	-11%	-10	0%
C=CCNc1nc(Nc2ccc(-c3nc4ccccc4o3)cc2)nc(N2CCOCC2)n1	-5%	0%	8	-10%	33*	-1%
SMILES	TSG101-PTAP inh	Rango-impB inh	D3 antag	Rango dissoc inh	D3 ag	Mm-Cpn inhibitor
CCOC(=O)NNc1ccc(N(CC)CC(C)O)nn1 (stereo unspecified)	x	x	x	x	-5	x
Nc1ccc(C23CC4CC(CC(CO)(C4)C2)C3)cc1	-1%	4%	13	0%	1	1%
CCc1ccc(CSc2nc(-c3ccc(OC)cc3)nc3c2Cc2c(CO)cnc(C)c2O3)cc1	x	x	x	x	3	x
CCN(CC)CCNC(=O)c1cc(Cl)c(N)cc1OC	-1%	0%	-117*	-8%	-90	-1%[15.4 µM]
Oc1ccc(C=Nc2ccc3ncccc3c2)c(O)c1	x	x	x	x	x	-6%
CCN(CC)S(=O)(=O)c1cccc(C(=O)NNC(=O)C2=NN(c3ccccc3)C(=O)CC2)c1	-3%	-3%	11	0%	1	1%
Cc1snc(S(=O)(=O)/C(C#N)=N/Nc2ccc(C(F)(F)F)cc2)c1C#N	-6%	2%	-91*	-7%	-2	1%
NC(=O)C1CCN(CC(=O)Nc2ccc3c(c2)OCCO3)CC1	-2%	1%	-28	15%	4	1%
CCOC(=O)c1ccc(NC(=O)CN2CCc3ccccc3C2)cc1	-11%	5%	-62*	-6%	-5	1%
COc1ccccc1-c1sc2ccccc2c1-c1ccc2c(c1)OCCO2	0%	1%	0	8%	-12	20µM*
O=C(COC(=O)c1cc(S(=O)(=O)N2CCc3ccccc3C2)ccc1Cl)NCc1ccco1	-6%	-3%	-55*	-16%	-4	-1%
CC(C)(C)OC(=O)CNC(=O)c1[nH]cnc1C(=O)NCC(=O)OCc1ccccc1	-2%	-4%	67	-2%	71*	0%
Cc1nn(-c2ccccc2)c(C)c1NC(=O)COc1ccc([N+](=O)[O-])cc1	1%	0%	1	-6%	4	0%
CC(C)CCNC(=O)Cn1c2c(c(-c3ccccc3Cl)cc1=O)CCC2	-1%	0%	-13	-5%	-3	-5%
CC(C)N(C(=O)[C@H]1C[C@H](CC(=O)NCCN2CCOCC2)C(=O)N2CCc3c([nH]c4ccc(Cl)cc34)[C@]12C)C(C)C	0%	-2%	-53*	-1%	-1	3%
Cc1ccccc1Cn1nc(C)c(NC(=O)c2noc3c2CC(C(C)(C)C)CC3)c1C (stereo unspecified)	-9%	0%	4	0%	34*	-8%

Source: PubChem (National Center for Advancing Translational Sciences (NCATS))
